Screens (PubChem BioAssay)
NPC1 prom act: qHTS Assay for NPC1 Promoter Activators; Huh7 NPC1 promoter luciferase reporter, 24 h; Potency, µM (doses to about 9.22 µM), hits mostly activators; hit rate 2.4% among 320,000; AID 485313, 2010; also: nearly all actives have a fitted effect of over 60% in size
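Stably transfected Huh7 (NPC1 promoter→luciferase), 1500 cells/well in Opti-MEM + 10% FBS, 2 h settle, then compound 24 h at 37 °C. Luminescence after 10 min with Amplite reagent.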
SMN2 splice up: qHTS Assay for Enhancers of SMN2 Splice Variant Expression. HEK293 SMN2-luciferase splicing reporter, luminescence, 30-36 h. Potency, µM (highest dose often 46.1 µM), hits mostly activators. hit rate 2.8% among 210,000. AID 1458, 2008; also: nearly all actives have a fitted effect of over 55% in size
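qHTS luciferase splicing reporter: luminescence rises when SMN2 exon 7 is included in transfected HEK293 cells. Compound exposure lasted 30-36 h at 37C, with 4.5 mM final sodium butyrate as control, followed by a ONE-Glo read.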
FLuc modulator: qHTS profiling assay for firefly luciferase inhibitor/activator using purifed enzyme and Km concentrations of substrates (counterscreen for miR-21 project) | Potency, µM (doses to about 57.5 µM), usual class: inhibitors | AID 588342, 2011 | purified FLuc, Km substrates, luminescence inhibition | hit rate 6.9% among 360,000; also: nearly all actives have a fitted effect of over 55% in size
Target sequence (P08659 whole entry, looked up): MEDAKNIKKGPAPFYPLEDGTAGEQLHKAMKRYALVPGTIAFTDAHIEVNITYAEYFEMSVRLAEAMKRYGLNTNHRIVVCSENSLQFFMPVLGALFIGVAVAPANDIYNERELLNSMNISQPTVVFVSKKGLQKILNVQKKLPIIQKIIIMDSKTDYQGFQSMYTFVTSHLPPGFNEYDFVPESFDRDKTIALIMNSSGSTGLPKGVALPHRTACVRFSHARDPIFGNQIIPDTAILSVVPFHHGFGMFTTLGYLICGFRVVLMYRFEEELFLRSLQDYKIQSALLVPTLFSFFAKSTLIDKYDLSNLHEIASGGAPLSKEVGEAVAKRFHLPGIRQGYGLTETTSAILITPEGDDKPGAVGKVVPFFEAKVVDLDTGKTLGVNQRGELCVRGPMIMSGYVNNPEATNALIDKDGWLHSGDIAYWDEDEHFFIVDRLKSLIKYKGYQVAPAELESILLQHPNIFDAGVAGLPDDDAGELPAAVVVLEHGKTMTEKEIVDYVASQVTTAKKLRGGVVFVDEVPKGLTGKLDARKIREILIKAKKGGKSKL
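Purified P. pyralis luciferase, 10 nM final, with Km-level 10 uM D-luciferin and 10 uM ATP in 50 mM Tris acetate pH 7.5, 10 mM Mg acetate, 0.01% Tween-20, 0.05% BSA; 6-point qHTS titration about 60 µM downward; luminescence read.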
ELG1 DNA repair: qHTS screen for small molecules that inhibit ELG1-dependent DNA repair in human embryonic kidney (HEK293T) cells expressing luciferase-tagged ELG1 | HEK293T ELG1-luciferase reporter, luminescence, 16 h; DNA damage induced by 5-fluorouridine | Potency, µM (top dose mostly 46.1 µM), most hits filed as inhibitors | hit rate 2.3% among 330,000; also: nearly all actives have a fitted effect of over 55% in size
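Luminescence from the luciferase reporter, measured 30 min after ONE-Glo reagent at room temperature, was the read-out. Beforehand, 2,000 cells per well were exposed for 16 hr at 37 °C to 5-fluorouridine together with compound or vehicle.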
ELG1 genotox: qHTS screen for small molecules that induce genotoxicity in human embryonic kidney (HEK293T) cells expressing luciferase-tagged ELG1; Potency, µM (series often up to 46 µM), hits mostly activators; AID 504466, 2011; HEK293T ELG1-luciferase reporter, luminescence, 16 h; hit rate 1.3% among 330,000; also: nearly all actives have a fitted effect of over 60% in size
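Quantitative HTS format in 1536-well plates. HEK293T ELG1-luciferase reporter cells receive test compound and are incubated 16 hr at 37 °C, 5% CO2; ONE-Glo added, 30 min room temperature, then luminescence read.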
Rab9 prom act: qHTS Assay for Rab9 Promoter Activators; Huh7 Rab9 promoter-luciferase reporter, luminescence, 24 h; Potency, µM (doses to about 9.22 µM), most hits filed as activators; hit rate 2.8% among 320,000; also: nearly all actives have a fitted effect of over 60% in size
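Promoter activation is measured as luciferase luminescence in Huh7 cells stably transfected with a Rab9 promoter–luciferase construct, following 24 h compound exposure at 37 °C and 10 min reagent incubation at ambient temperature.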
Large screens that a line does not name were inactive. Hits are enriched below; roughly 9.2% of the tested compounds scored in any of these assays. Calls follow the shape of the dose curve; as a rule, active = well fitted curve in the direction sought with a large enough effect; inconclusive = small, poorly fitted or top-dose-only effect, or another doubt; inactive = no such curve, though single readings can be large; an effect the other way counts as inactive or inconclusive.

O=C(Nc1ccccc1F)Nc1ccccc1Br	FLuc modulator 17µM, ELG1 DNA repair inconclusive, ELG1 genotox inconclusive
Cc1ccc(Cl)cc1N1CCN(C(=O)CN2C(=O)COc3ccc(S(=O)(=O)N4CCC(C)CC4)cc32)CC1	none (no result: NPC1 prom act, ELG1 DNA repair, ELG1 genotox, Rab9 prom act)
Cc1ccc(CNC(=O)CCCN2C(=O)CCn3nc(-c4cn(C)c5ccccc45)cc32)cc1	none (no result: NPC1 prom act, SMN2 splice up, ELG1 DNA repair, ELG1 genotox, Rab9 prom act)
O=S(=O)(c1ccc(Cl)c(C(F)(F)F)c1)N1CCN(c2ccccn2)CC1	none
COc1ccc(/C=C/c2nc(C)c(-c3ccccc3)c(=O)[nH]2)cc1OC	none
Cc1ccccc1/C=C/c1nc2ccccc2c(=O)[nH]1	NPC1 prom act inconclusive, FLuc modulator 2.1µM, ELG1 DNA repair inconclusive, ELG1 genotox 10µM, Rab9 prom act 1.4µM (no result: SMN2 splice up)
COc1cccc(NC(=O)c2oc3ccccc3c2NC(=O)C2CC2)c1	ELG1 DNA repair 13µM
CC(C)C(=O)Nc1ccc(C(=O)Nc2nnc(C(C)(C)C)s2)cc1	none
COc1ccc(Cl)cc1-n1nnc(-c2nc(-c3ccccc3)no2)c1C	FLuc modulator 15.1µM (no result: NPC1 prom act, SMN2 splice up, ELG1 DNA repair, ELG1 genotox, Rab9 prom act)
Cc1cc(C)cc(OCC(=O)NNC(=S)NC(=O)C2CC2)c1	none (no result: SMN2 splice up)
O=C(N/N=C/c1cccc([N+](=O)[O-])c1)c1ccc(Br)cc1	none (no result: SMN2 splice up)
O=C(COC(=O)c1cccc([N+](=O)[O-])c1)Nc1ccc(Cl)cn1	ELG1 DNA repair inconclusive (no result: SMN2 splice up)
CCn1nc(NC(=O)c2ccccn2)c2cc3cc(C)ccc3nc21	FLuc modulator 9.53µM, ELG1 DNA repair inconclusive
CCOc1ccc(C(=O)Nc2ccc3oc(-c4cccnc4)nc3c2)cc1	none (no result: NPC1 prom act, ELG1 DNA repair, ELG1 genotox, Rab9 prom act)
CC(=O)Nc1ccc(NC(=O)CN2CCN(c3ccccn3)CC2)cc1	none (no result: SMN2 splice up)
Cc1cc(C(=O)N/N=C/c2cccc(OC(=O)c3ccco3)c2)n[nH]1	SMN2 splice up inconclusive, FLuc modulator 17µM, ELG1 DNA repair inconclusive
CCc1nnc(NS(=O)(=O)c2ccc(N/C=C\C(=O)c3ccc(F)cc3)cc2)s1	FLuc modulator 19µM
Cc1ccc(N2CCN(Cc3nnc(-c4ccc5c(c4)OCO5)o3)CC2)c(C)c1	none (no result: NPC1 prom act, ELG1 DNA repair, ELG1 genotox, Rab9 prom act)
CCOC(=O)Cn1c(=O)n(CC2CCCO2)c2nc(-c3ccccc3OC)nc(C(N)=O)c21 (centres undefined)	none (no result: NPC1 prom act, SMN2 splice up, ELG1 DNA repair, ELG1 genotox, Rab9 prom act)
Cc1ccc(C)c(NC(=O)CN(C)S(=O)(=O)c2ccc3c(c2)CCC(=O)N3)c1	none (no result: NPC1 prom act, ELG1 DNA repair, ELG1 genotox, Rab9 prom act)
COc1ccccc1N1CCN(C(=O)CSc2nnc3c4ccccc4nc(Cc4ccccc4)n23)CC1	ELG1 DNA repair 9.2µM
O=C(N/N=C/c1ccc[nH]1)c1cccc([N+](=O)[O-])c1	none
COc1ccc(-n2nc(C(=O)Nc3ccccc3OC)c3c4ccccc4n(C)c3c2=O)cc1Cl	none (no result: NPC1 prom act, SMN2 splice up, ELG1 DNA repair, ELG1 genotox, Rab9 prom act)
CC(C)C(=O)OCC(=O)Nc1ccc(N=Nc2ccccc2)cc1	NPC1 prom act 2.5µM, SMN2 splice up 11µM, FLuc modulator inconclusive, ELG1 DNA repair inconclusive, ELG1 genotox 21µM, Rab9 prom act 0.79µM
COc1ccc2c(c1)C1=NN(/C(C)=C\C(C)=O)C(c3ccccc3)C1CC2 (centres undefined)	FLuc modulator 19µM, ELG1 DNA repair inconclusive
CC(C)S(=O)(=O)c1csc(NC(=O)Nc2cccc([N+](=O)[O-])c2)c1Cl	FLuc modulator inconclusive (no result: SMN2 splice up)
COc1ccc(C(=O)Nn2c(SCC(=O)NC3CCCC3)nc3ccccc3c2=O)cc1	NPC1 prom act 3.2µM, FLuc modulator 9.5µM, ELG1 DNA repair inconclusive, ELG1 genotox inconclusive, Rab9 prom act 0.89µM
COc1ccc(NC(=O)/C(C#N)=C\c2ccc(N3CCOCC3)o2)cc1	NPC1 prom act inconclusive, FLuc modulator 1.9µM, ELG1 DNA repair inconclusive, Rab9 prom act inconclusive (no result: SMN2 splice up)
COc1ccc(/C=N/NC(=O)c2[nH]ncc2Br)c(OC)c1	FLuc modulator 2.4µM, ELG1 DNA repair inconclusive, ELG1 genotox 26µM
O=C(O)CCCC(=O)Nc1ccc(OCc2nc3ccccc3s2)cc1	FLuc modulator 16.9µM, ELG1 DNA repair inconclusive, ELG1 genotox inconclusive
COc1ccc(O)c(C(=O)c2cc(SCC(=O)O)c3nc4sc5c(c4c(=O)n3c2)CCCC5)c1	FLuc modulator 6.7µM (no result: SMN2 splice up)
O=C(Nc1cccs1)OCCN1CCN(Cc2ccccc2)CCC1=O	none
Cc1ccc2nc3c(cc2c1)c(NC(=O)c1ccccn1)nn3CC(C)C	FLuc modulator inconclusive, ELG1 DNA repair 23.1µM
C=CCNC(=O)C1CCN(c2nc(C)cc(-c3ccccc3)n2)CC1	NPC1 prom act 3.55µM, SMN2 splice up 8.91µM, FLuc modulator 19µM, ELG1 DNA repair inconclusive, ELG1 genotox inconclusive, Rab9 prom act 3.55µM
COC(=O)c1[nH]c2ccc(F)cc2c1NC(=O)CCN1CCN(Cc2ccc3c(c2)OCO3)CC1	none
O=C(NCCCN1CCOCC1)c1cc(-c2ccccc2)on1	ELG1 DNA repair inconclusive, ELG1 genotox 18µM
CC1(C(=O)OCC(=O)Nc2ccccc2Cl)CC1(Cl)Cl (centres undefined)	FLuc modulator inconclusive, Rab9 prom act inconclusive
